The list is not random: actives were taken first. Their share in the collection is about 1.6%.
eIF4E 4G PPI = inhibitors of eIF4E and eIF4G interaction in translation initiation. inhibition, % at 21.7 µM. P63073+Q04637. actives 0.37% (n = 220,000). TR-FRET eIF4E-eIF4GI(517-606) binding, 2 h. AID 782;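 active means inhibition above about 30%, limit read from the data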;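 further: 0% = full FRET control wells and 100% = background wells lacking eIF4GI fragment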
PERK inh = human PERK inhibition, primary cell-based screen | inhibition, % at 5.6 µM | CHO PERK-DD fusion, SEAP luminescence translation reporter | AID 1416 | actives 0.17% (n = 220,000) | Q9NZJ5;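 active means inhibition above the mean inhibition of all tested compounds plus 3 SD, set separately per screening campaign, cut at about 2.9% in these data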;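 further: PERK kinase domain activated by AP20187 dimerizer at 100 nM; 0% = DMSO with dimerizer and 100% = rapamycin at 8.4 µM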
Target sequence (Q9NZJ5 whole entry, looked up, the tested form may be a part): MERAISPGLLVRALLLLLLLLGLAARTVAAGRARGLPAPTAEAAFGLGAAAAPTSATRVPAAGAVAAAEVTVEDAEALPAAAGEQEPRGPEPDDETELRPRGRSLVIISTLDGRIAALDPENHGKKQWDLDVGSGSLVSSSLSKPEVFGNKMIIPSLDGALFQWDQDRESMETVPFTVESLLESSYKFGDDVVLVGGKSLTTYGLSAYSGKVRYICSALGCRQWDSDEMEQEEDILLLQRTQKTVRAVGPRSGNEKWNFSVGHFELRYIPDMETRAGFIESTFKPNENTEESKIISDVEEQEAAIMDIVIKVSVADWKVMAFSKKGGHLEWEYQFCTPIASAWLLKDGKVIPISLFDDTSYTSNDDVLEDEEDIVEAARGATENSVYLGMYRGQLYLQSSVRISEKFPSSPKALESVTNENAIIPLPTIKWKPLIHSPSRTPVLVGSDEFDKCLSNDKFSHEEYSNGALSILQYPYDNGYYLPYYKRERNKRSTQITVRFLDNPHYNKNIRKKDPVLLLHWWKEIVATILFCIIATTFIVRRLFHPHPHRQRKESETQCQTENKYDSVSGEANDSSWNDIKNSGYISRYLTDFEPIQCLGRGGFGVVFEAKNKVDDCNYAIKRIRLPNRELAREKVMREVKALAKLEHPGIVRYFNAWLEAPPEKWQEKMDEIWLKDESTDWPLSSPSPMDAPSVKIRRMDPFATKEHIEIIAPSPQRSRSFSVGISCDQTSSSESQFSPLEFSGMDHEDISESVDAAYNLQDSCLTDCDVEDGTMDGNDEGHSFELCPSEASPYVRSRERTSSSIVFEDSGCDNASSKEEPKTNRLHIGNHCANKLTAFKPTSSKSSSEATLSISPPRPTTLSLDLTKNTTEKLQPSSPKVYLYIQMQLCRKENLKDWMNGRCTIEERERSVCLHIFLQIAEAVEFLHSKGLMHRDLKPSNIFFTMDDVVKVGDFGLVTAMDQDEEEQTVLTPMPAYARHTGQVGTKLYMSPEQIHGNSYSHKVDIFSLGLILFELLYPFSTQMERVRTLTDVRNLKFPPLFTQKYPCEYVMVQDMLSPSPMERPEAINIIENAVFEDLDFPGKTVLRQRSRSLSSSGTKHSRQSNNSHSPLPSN
PABP FP inh = blocks human PABP binding to poly(A) RNA; fluorescence polarization; P11940; actives 1% (n = 290,000); calls only at 35 µM;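 further: calls also rest on retests at 20 µM and on dose response follow-up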
MLLE-PAM2 inh = blocks PAM2 peptide binding to the PABP1 MLLE domain. P11940. GST-MLLE / FITC-PAM2 fluorescence polarization. actives 0.36% (n = 360,000). inhibition, % at 20 µM. AID 588489; in the data active means inhibition above about 35%, passing the limit was not always enough;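 further: plate controls were DMSO wells with GST-MLLE for no effect and wells lacking GST-MLLE protein for full effect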
eIF4H FP inh = inhibitors of RNA binding by human eIF4H | eIF4H fluorescence polarization binding assay | AID 2012 | Q15056 | inhibition, % at 35 µM | actives 0.94% (n = 290,000);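 further: calls also rest on retests at 20 µM and on dose response follow-up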
Starred values were filed as active, the others as inactive; i = inactive; ? = inconclusive; . = no result given; + = active, no number; [ ] = another dose, or the depositor's remark. Unless noted, how the calls were made is not given here.

SMILES	eIF4E 4G PPI	PERK inh	PABP FP inh	MLLE-PAM2 inh	eIF4H FP inh
Cc1nn(CCc2nc(-c3ccco3)cs2)c2[nH]c(=O)cc(C(F)(F)F)c12	1	1	+	28	45*
CCOC(=O)c1sc(-c2ccc(Cl)cc2Cl)nc1O	-1	1	i	19	-1
OCC(CO)(CO)NC(=S)Nc1cc(Cl)cc(Cl)c1	97*	2	i	26	20
Cc1cc(-c2ccco2)c(C#N)c2nc3ccccc3n12	.	-1	+	16	88*
Cc1ccc(CN2CCC(C)(Oc3ccc(Cl)cc3)C2)cc1 (centres undefined)	.	.	.	-11	.
CC1(C(=O)NS(=O)(=O)c2ccc(Cl)s2)CCN1C(=O)c1ccccc1CCc1ccccc1 (centres undefined)	.	.	.	5	.
CCCCOC(=O)c1cc(=O)[nH]c(=O)[nH]1	3	2	+	-5	-4
O=C(N/N=C/c1ccco1)c1cccc(NC(=O)c2cccc(Cl)c2)c1	.	.	i	-12	-12
CCCCCn1c(N)c(-c2nc3ccccc3o2)c2c([N+](=O)[O-])nn(C)c(=O)c21	22	0	i	1	74*
C/C(=N\NC(=O)Cc1cccn1C)c1ccco1	44*	1	i	-1	13
O=C(CCS(=O)(=O)c1cccc2nsnc12)NCc1ccccc1Cl	33*	0	i	-8	-2
CCCc1nc(NCCCOCC)c2nnn(Cc3ccccc3)c2n1	.	.	i	4	-17
O=C(Cn1nnc(-c2cccs2)n1)NCc1ccccc1	7	1	i	17	-3
CC(C)S(=O)(=O)C1=NSC2=NC(=O)/C(=C\c3ccc(-c4ccccc4)o3)C(=N)N21	2	1	i	-25	?
Cc1cccc(S(=O)(=O)c2c(N)n(/N=C/c3ccco3)c3nc4ccccc4nc23)c1	-2	0	i	-20	20
Fc1ccc(N=c2ssnc2Cl)c(F)c1	51*	1	i	15	-6
Nc1cc(Cl)ccc1Oc1ccc(Cl)cc1	7	0	i	7	4
C[C@]12CCC3C(CC=C4C[C@@H](O)CC[C@@]43C)C1CCC2[C@]1(C)CCC(=O)O1 (some centres undefined)	-3	0	i	1	2
CCC(=O)N1CC2(CC(c3cccc(NC(=O)CC(c4ccccc4)c4ccccc4)c3)=NO2)C[C@H]1C(N)=O (some centres undefined)	0	.	i	4	3
Cc1ccc(CSC2=Nc3ccccc3C3=NC(CC(=O)NCc4ccco4)C(=O)N23)cc1 (centres undefined)	5	-1	+	-8	51*
Cc1ccc(NC(=O)CN2C(=O)S/C(=C/c3ccc(O)c([N+](=O)[O-])c3)C2=O)cc1C	45*	0	i	-2	68
COC(=O)C1CN(Cc2ccccc2)C(=O)C1=O (centres undefined)	.	.	.	4	.
Cc1nn2c3ccccc3nc2n(Cc2ccccc2)c1=O	.	3.1*	.	.	.
Cn1c(SCC(=O)NN2C(=O)NC(C)(c3ccccc3)C2=O)nnc1-c1ccncc1 (centres undefined)	.	.	.	-21	.
Cc1cc(C(=O)CSc2nnc(N)s2)c(C)n1C1CC1	.	.	.	18	.
SMILES	eIF4E 4G PPI	PERK inh	PABP FP inh	MLLE-PAM2 inh	eIF4H FP inh
CCN1CCN(Cc2c(O)ccc3c2O/C(=C\c2ccccc2)C3=O)CC1	1	0	i	16	?
Cn1c(=O)[nH]c(=O)c2c1nc1n2CCN1Cc1ccccc1	10	0	i	-7	1
Cc1cc(NC(=O)CSc2nc(=O)cc(N)n2-c2ccc(Cl)cc2)no1	-4	0	i	6	-9
O=C(Oc1ccc[nH]c1=O)c1cc([N+](=O)[O-])cc([N+](=O)[O-])c1	6	1	+	-5	50
CCN(CC)C(=S)Nc1ccc(OC)cc1	1	0	+	-31	+
CN(C)CCC#CC(O)(c1ccccc1)c1ccccc1	-5	1	+	4	6.6*
O=C(O)COc1ccc(/C=N/NC(=O)c2ccc(-c3csc(Nc4ccc(Cl)cc4)n3)cc2)cc1	72*	1	i	6	98*
Cc1ccccc1NC(=O)c1sc2nc3c(c(-c4ccco4)c2c1N)CCC3	-2	-1	+	14	88*
O=C(NC(=S)Nc1ccc(CN2CCOCC2)cc1)c1ccco1	0	0	i	29	-2
CC(=O)Nc1ccc(NC(=O)Nc2cc(C)cc(C)c2)cc1	-8	3.6*	i	7	1
CCOC(=O)/C(C#N)=C\c1ccc(N2CCN(C)CC2)cc1	-1	1	i	-33	-8
O=C1NC(c2ccco2)Nc2sc3c(c21)CCN(Cc1ccccc1)C3 (centres undefined)	-4	2	+	-74	116*
O=c1[nH]nc(Sc2ccccc2)c(=S)[nH]1	.	.	.	45*	.
O=C(Cn1c(=O)n(Cc2ccco2)c(=O)c2c3c(sc21)CCCCC3)Nc1ccccc1	10	0	+	6	78*
O=C(COC(=O)c1cc(S(=O)(=O)N2CCOCC2)ccc1F)NCc1ccco1	.	.	i	5	-9
C=CCNC(=O)c1onc(CSc2ccc(F)c(F)c2)c1C(=O)O	4	3.1*	i	-12	1
Cc1ccc(/C=C2/Sc3ccc(C(=O)N4CCN(C)CC4)cc3NC2=O)cc1	.	.	+	46*	88
O=C(Cc1ncon1)Nc1ccc(F)c(F)c1F	-1	3.6*	i	-2	5
CCOc1ccc(S(=O)(=O)NCC2(N3CCCCC3)CCCCC2)cc1	.	.	.	0	.
CCN1C(=O)Cc2cc(S(=O)(=O)N3CCOCC3)ccc21	-2	-2	i	0	-14
COc1cc(O)c2c(c1)OC(C)(C)CC2=O	-9	1	i	-10	7
CCN(C(=O)COC(=O)c1cn(-c2ccccc2)nc1-c1ccccc1)C1CCS(=O)(=O)C1 (centres undefined)	-4	0	i	14	-4
COc1cccc(CNC(=O)C2CSC3(C)CCC(=O)N23)c1 (centres undefined)	.	.	.	-21	.
O=[N+]([O-])c1ccc(S(=O)(=O)NN=CCCc2ccccc2)cc1	.	.	.	14	.
COc1ccccc1C(=O)NC(=S)N1CCCc2ccccc21	-4	2	+	17	32
COc1ccc(OC)c(-c2csc(NC(=O)CSCc3c(C)noc3C)n2)c1	.	.	.	-6	.
CC(C)c1cc(C(=O)Nc2cccc(Cl)c2)no1	63*[fluorescence artefact?]	0	i	2	-10
[O-][N+](=C(c1ccccc1)c1ccccc1)c1ccccc1	.	.	.	-10	.
CC1OC(OCC2OC(Oc3c(-c4ccc(O)cc4)oc4cc(O)cc(O)c4c3=O)C(O)C(O)C2O)C(O)C(O)C1O (centres undefined)	6	0	?	13	?
CC1CCC2(CC1)NC(=O)N(CC(=O)Nc1sc3c(c1C(N)=O)CCC3)C2=O (centres undefined)	27	2	+	-53	76*
